# Data: PubChem BioAssay AID2314 (National Center for Advancing Translational Sciences (NCATS), 2010)
# The campaign covered roughly 300,000 compounds. About 37,000 (12%) were called active. The list comes from a sample in which actives are over-represented; it also holds similar structures and randomly drawn compounds. Unmarked numbers belong to inactive results. No stated cut-off is given here; in the data, active means max response mostly above about 13% (no sharp cut-off); inactive means mostly below about 14%.
# Test: Cycloheximide Counterscreen for Small Molecule Inhibitors of Shiga Toxin; further: read at 38.3 µM for the half of the compounds with a filed dose; 0% is about no effect
# Conditions: cell reporter, cycloheximide protein synthesis inhibition counterscreen; active compounds read high
row,Structure (SMILES),max response
1,Cc1ccc2nc(-c3ccc(SCC(=O)Nc4cc(C)on4)nc3)[nH]c2c1,40.1% (active)
2,COc1cccc(N(CC(=O)NC2CCCC2)C(=O)CCCC(=O)Nc2ccccn2)c1,-1.64%
3,Cc1ccccc1-n1c(SCC(=O)Nc2cccc3ccccc23)nc(O)cc1=O,-2.55%
4,O=C(COc1ccccc1)NCCc1nc2ccccc2[nH]1,-4.17%
5,COc1ccc(Nc2ccc([N+](=O)[O-])cn2)cn1,-2.61%
6,CC(NC(=O)c1ccco1)C(=O)Nc1nc(-c2ccccn2)cs1 (stereo unspecified),-2.97%
7,CC(=O)c1ccc(NC(=O)c2ccc(-n3cncn3)c([N+](=O)[O-])c2)cc1,5.03%
8,O=C(Cc1cccc2ccccc12)NNC(=O)Nc1ccc(Cl)cc1,28.4% (active)
9,O=C(CSc1n[nH]c(=O)n1-c1ccccc1)Nc1ccccc1C(F)(F)F,-2.47%
10,CC(C)(C)C(=O)N(Cc1ccccc1)c1ccccn1,0.801%
11,O=C(O)C1CCC(CNS(=O)(=O)c2ccc(Br)cc2)CC1 (stereo unspecified),-3.43%
12,CCn1c(SC)nc(O)c(C(c2ccc(OC)c(O)c2)c2c(O)nc(SC)n(CC)c2=O)c1=O,18.8%
13,COc1cc(/C=N/NC(=O)c2cc(C)n(-c3ccc(F)cc3)c2C)cc(OC)c1O,18.9%
14,O=C(CCc1ccccc1)NNC(=O)COc1ccc(Cl)cc1,0.663%
15,CCOc1ccc(CN2CCNC(=O)C2CC(=O)NCCCC2CCCC2)cc1 (stereo unspecified),16.3%
16,Cc1ccc(Cl)cc1N1CCN(C(=O)c2cccc3c(=O)c(C)c(-c4ccccc4)oc23)CC1,3.64%
17,COc1cc(/C=C/C(=O)OCC(=O)Nc2cccc(Oc3ccccc3)c2)ccc1O,10.4%
18,Cc1ccc(NC(=O)CC2S/C(=N/N=C3\CCCc4ccccc43)NC2=O)cc1 (stereo unspecified),-4.9%
19,Cc1ccc(C(=O)N/C(=C\c2cccs2)C(=O)NCCc2ccccn2)cc1C,31.4% (active)
20,O=C(NCCCN1CCOCC1)c1ccc(N2CCCC2)c([N+](=O)[O-])c1,1.3%
21,CC(=O)Oc1cc2c(C(=O)NCCN3CCOCC3)c(C)oc2c2ccccc12,23.5% (active)
22,Cc1c(Cl)cccc1NC(=O)Nc1ccc(C(=O)N2CCCC2)cc1,-1.9%

row,Structure (SMILES),max response
1,CCC(=O)Nc1cccc(NC(=O)CSc2nnnn2C2CCCC2)c1,3.23%
2,O=C(CSc1nnc(-c2ccc(NS(=O)(=O)c3ccccc3)cc2)o1)NCC1CCCO1 (stereo unspecified),-1.17%
3,COc1cccc(OCc2cc(/C=N/NC(=O)c3nc(Cl)c(Cl)c(N)c3Cl)ccc2OC)c1,-1.62%
4,CC(=O)c1ccc(S(=O)(=O)N(C)CCCC(=O)N(C)Cc2ccccc2F)cc1,2.54%
5,O=C(Nc1nc2ccc([N+](=O)[O-])cc2s1)c1ccc(S(=O)(=O)N2CCCc3ccccc32)cc1,-2.29%
6,O=C(COC(=O)/C=C/c1cn(-c2ccccc2)nc1-c1cccnc1)Nc1ccc(Cl)cc1Cl,3.3%
7,Cc1cc(CNCc2c(C(=O)N(C)Cc3ccccc3)nc3ccccn23)nn1C,1.54%
8,CCNc1nc(NC(C)C)nc(N2CC(=O)N(CC(=O)OCC)C2=N)n1,-5.32%
9,Cc1cccc(CCNS(=O)(=O)c2ccc3c(c2)NC(=O)CO3)c1,-8.72%
10,CCCn1c2ccccc2c2cnn(CC(=O)NCCCN3CCCCC3CC)c(=O)c21 (stereo unspecified),-4.88%
11,COc1cccc(OC)c1C(=O)Nc1c(C(=O)N2CCN(c3ccccn3)CC2)oc2ccccc12,-0.82%
12,C(=N/N1CCN(c2ccccc2)CC1)/c1cccs1,36.9% (active)
13,CCCCCN1CC(O)=C(c2nc(-c3ccc(Cl)cc3)cs2)C1=N,-0.837%
14,Cn1c(SCC(=O)N/N=C/c2ccc(O)c(O)c2)nc2ccccc21,-3.26%
15,CCOC(=O)Cn1c(=O)sc2cccc(Cl)c21,-1.55%
16,CCOC(=O)c1sc(NC(=O)c2sc(C)nc2C)nc1C,10.2%
17,Cc1cccc(OCC(=O)NCCCNC(=O)c2ccccn2)c1,-3.32%
18,O=C(Cn1nc(C(F)(F)F)c2c1CCC2)NCc1ccc(F)cc1,0.318%
19,CCOc1ccc(CN2CCC(n3nccc3NC(=O)C3CC3)CC2)cc1CO,-1.74%
20,Cc1cccc(C)c1NC(=O)C(Cl)C(=O)c1ccccc1 (stereo unspecified),-3.97%
21,Cc1cc(C)cc(OCC(=O)Nc2cc(NC(=O)COc3cc(C)cc(C)c3)cc(C(=O)O)c2)c1,-5.04%
22,O=C(NCc1ccccc1)C(c1ccccc1)N(C(=O)c1csnn1)c1ccc(F)cc1 (stereo unspecified),-4.47%

row,Structure (SMILES),max response
1,COC(=O)CSc1nccc(-c2cccs2)n1,17%
2,Nc1nc(Nc2ccccc2)nc(NCCO)c1[N+](=O)[O-],0.849%
3,CCOC(=O)C1=C(C)Nc2nc3ccccc3n2C1c1cccs1 (stereo unspecified),-3.92%
4,Cc1c(C(=O)N/N=C/c2ccccc2)[nH]c2c([N+](=O)[O-])cccc12,1.12%
5,CC(C)CC(=O)N1CCN(Cc2ccccc2Br)CC1,-2%
6,CCc1nc2ccccc2c(C(=O)OC2CCCCC2=O)c1C (stereo unspecified),8.91%
7,COc1ccc(C(=O)COC(=O)Cn2cnc3c2c(=O)n(C)c(=O)n3C)c(OC)c1,-1.6%
8,CN(Cc1ccccc1)C(=O)C1CCCN(c2ncnc3c2nc2n3CCCCC2)C1 (stereo unspecified),-3.17%
9,Cc1ccc(C(NC(=O)N2CCCC2)C(Cl)(Cl)Cl)cc1F (stereo unspecified),10.7%
10,COc1cc2ccccc2cc1C(=O)Nc1ccccc1C,29.7% (active)
11,CCCCOCCCNC(=O)c1ccccc1OCC,-1.45%
12,CC(C)=CCN1CCN(Cc2cc3ccccc3[nH]2)CC1CCO (stereo unspecified),-3.61%
13,CCN1/C(=C/c2ccc3ccc(C)cc3[n+]2CC)Sc2ccccc21,11.9% (active)
14,Cc1[nH]c2ccccc2c1C(=O)COC(=O)C(C)C,17.9% (active)
15,Cc1ccc(NC(=O)COc2ccc(/C=C3/NC(=O)NC3=O)cc2)cc1,-1.82%
16,Cc1c(C)c2ccc(OCC(=O)N3CCC(C(=O)O)CC3)c(C)c2oc1=O,-2.07%
17,CCCCc1ccc(NC(=S)N2CCCC(CO)C2)cc1 (stereo unspecified),39.3% (active)
18,CC1CN(C(=S)SCC(=O)c2ccccc2)CC(C)O1 (stereo unspecified),34.8% (active)
19,O=C(CC(n1cncn1)C(Cl)(Cl)Cl)c1ccc([N+](=O)[O-])cc1 (stereo unspecified),-2.22%
20,CN(C)CCN(C(=O)C1=COCCO1)c1nc2ccc(Cl)cc2s1,36.4% (active)
21,CC(=O)N1CCC(C(=O)OCc2ccc(Cl)cc2)(c2ccccc2)CC1,1.9%
22,COc1cccc(OCC(=O)Nc2ccccc2C(N)=O)c1,34.1% (active)

row,Structure (SMILES),max response
1,COc1ccccc1-n1c(C)nc2cc(C(=O)NCc3ccc4c(c3)OCO4)ccc21,5.54%
2,CCN(CC)c1ccc2c(Nc3ccccc3)c(C=O)c(=O)oc2c1,17.7% (active)
3,COC(=O)CSc1ncnc2c1cnn2-c1ccc(C)cc1C,-8.2%
4,Cc1cc(S(=O)(=O)N2CCOCC2)ccc1OCC(=O)N1CCOCC1,0.946%
5,CC1(c2ccc(Cl)cc2)NC(=O)N(CC(=O)c2ccc3c(c2)OCO3)C1=O (stereo unspecified),14.2%
6,COc1ccc2c(c1OC)C(=O)N(c1ncn[nH]1)C2,2.6%
7,Cc1ccc(NC(=O)/C(=C\c2ccccc2)NC(=O)c2ccco2)cc1,0.86%
8,Cc1cccc(Nc2ccccc2C(=O)NCc2ccco2)c1C,-4.07%
9,OCCN(Cc1ccccc1)Cc1ccc(Cl)cc1,-2.21%
10,Cn1c(=O)c(C(=O)Nc2ncccn2)c(O)c2ccccc21,17.3% (active)
11,O=C(c1ccccc1)N1CCC(CC2CC(c3ccc(Cl)cc3)=NO2)(C(=O)NCC2CCCCC2)CC1 (stereo unspecified),-1.39%
12,CN(CCOc1ccccc1)C(=O)c1cc(COc2c(F)cccc2F)on1,15.4%
13,CC(CN1CCCCC1)OC(=O)c1ccccc1Cl (stereo unspecified),22.1% (active)
14,Cc1ccc(NC(=O)Nc2cccnc2)cc1,24.6% (active)
15,FC(F)(F)c1cccc(NC(=S)Nc2cccc(Cl)c2)c1,-2.33%
16,Cc1nc2ccccc2n1CC(O)c1ccccc1 (stereo unspecified),-1.62%
17,COC(=O)c1cc(S(=O)(=O)Nc2ccc(C)c(F)c2)c[nH]1,1.38%
18,CC(c1ccco1)N(C(=O)COc1ccccc1[N+](=O)[O-])c1ccccn1 (stereo unspecified),20.7%
19,Cc1ccc(OCc2n[nH]c(=S)n2-c2ccc(C)cc2)cc1,-1.5%
20,Cc1ccc(NC(=S)N(Cc2ccco2)C(C)c2cccs2)cc1 (stereo unspecified),15.6% (active)
